Compound activity from PubChem BioAssay.
Only a selection was taken, and hits are over-represented in it overall.
GBA activity up: increases beta-glucosidase activity in Gaucher fibroblasts; P04062; L444P Gaucher fibroblasts, 4-MU-glucoside fluorescence, 3 days; activation, % at 10 µM; 0.44% of 30,000 active; AID 784; in the data active = activation above about 65%
Numbers stand for hits; – = inactive.

SMILES | GBA activity up
COc1ccc(CCn2c(O)c(C=NCCCN(C)C)c(=O)[nH]c2=O)cc1OC | –
CCC(=NCc1cccnc1)c1c(O)n(Cc2ccccc2)c(=O)[nH]c1=O | –
CCOC(=O)C1=C(N)Oc2cc(C)oc(=O)c2C12C(=O)N1c3c(cc(OC)cc32)C(C)=CC1(C)C (stereo not drawn) | –
CSc1nnc(C2CCNCC2)n1C | –
O=c1cccc2n1CC1CC2CN(Cc2cccc(Cl)c2Cl)C1 (stereo not drawn) | 404
C[N+]12CCC(CC1)C(C#N)(N1CCOCC1)C2 (stereo not drawn) | –
CC(C)OC(=O)C1C(=O)NC2(C)CC1c1ccccc1O2 (stereo not drawn) | –
Cc1cc(N2C(=O)C3CCCN3C2c2sccc2C)no1 (stereo not drawn) | –
O=C(C1CCN(S(=O)(=O)N2CCOCC2)CC1)N1CCC2(CC1)OCCO2 | –
O=C1CC(=O)N(c2ccc3c(c2)OCO3)C(=O)N1 | 81
